Many of the other results were omitted from the sample, so hits are more common in it than they were.
RBX1-CUL1 inh = blocks human RBX1-Cullin-1 di-ubiquitin formation; in vitro K48 di-Ub FRET, acceptor:donor ratio, 45 min; inhibition, % at 10 µM; 140,000 tested, 0.6% active; in the data active = inhibition above about 25%
A number is an active result; - = inactive.

SMILES | RBX1-CUL1 inh
COc1ccc(C(=O)Nc2cccc(CN3CCOCC3)c2)cc1COc1cccc(Cl)c1Cl | -
CCCCc1ccc(-c2nc(NC(=O)C3CC=CCC3C(=O)O)sc2C)cc1 (stereo not given) | -
O=C1NN(c2ccc(I)cc2)C(=O)/C1=C\c1ccc(N2CCOCC2)cc1 | -
O=C(Nc1ccc(F)c(F)c1)c1ccncc1 | -
COc1ccc(/C=C2/SC(=O)N(CC(=O)Nc3ccccc3)C2=O)cc1O | -
Cc1cccc2c1OC(=O)C(C(c1ccc(N(C)C)cc1)C1C(=O)Oc3c(C)cccc3C1=O)C2=O (stereo not given) | 92
C=CCN1CCN(C(=O)C(C)Oc2ccc(C)cc2C)CC1 (stereo not given) | -
Cc1ncc2c(c1CNC(=O)c1ccsc1)CCN(C(=O)c1ccc(N3CCCCC3)cc1)C2 | -
CCOc1ccccc1/C=C1\C(=O)NN(c2ccc(C)c(C)c2)C1=O | 46.8
CCOc1ccc(C2C(C(=O)c3cc4ccccc4o3)C(=O)C(=O)N2c2nnc(SCc3ccccc3F)s2)cc1OC (stereo not given) | -
CCCCCC(=O)NC(=S)Nc1cccc(Cl)c1C | -
Cc1cc(C)c2nc(Cl)c(C3C4=C(CCCC4=O)OC(=N)C3C#N)cc2c1 (stereo not given) | -
COc1ccccc1Oc1ncccc1CNCc1nc2ccccc2[nH]1 | -
Cc1ccc(C)c(Sc2cnn(-c3ccccc3)c(=O)c2Cl)c1 | -
Cc1cccc2c(C(=O)O)cc(-c3ccc(-c4ccccc4)cc3)nc12 | -
O=C(/C=C/c1ccc2c(c1)OCO2)Sc1ccc(Cl)cc1 | -
O=C1N=c2ccc([N+](=O)[O-])cc2=C1N=Nc1c(O)[nH]c2ccc([N+](=O)[O-])cc12 | 45
CCOc1cc(/C=C2\SC(=O)N(c3ccc(Cl)cc3)C2=O)cc(Cl)c1O | -
CCOc1ccccc1C(=O)Nc1ccc(O)cc1 | -
Cc1c(C(=O)N2CCCCC2)sc(NC(=O)C(C(F)(F)F)C(F)(F)F)c1C#N | -
COc1ccc(-c2cc(C(F)(F)F)n3nc(C(=O)NCc4ccco4)c(Br)c3n2)cc1 | 29
C1=CC2c3c(ccc4ccccc34)NC(c3cccc4ccccc34)C2C1 (stereo not given) | -
Cc1ccc(-c2nn3c(N)c(C=C4C=Nc5ccccc54)c(=O)nc3s2)cc1 | -
CCOc1cccc(NC(=O)c2sc3nc4c(cc3c2N)CC(CC)CC4)c1 (stereo not given) | -
COC(=O)c1cc2c(-c3ccccc3)cc3ccccn3c-2c1C(=O)OC | -
SMILES | RBX1-CUL1 inh
O=C(/C=C/c1ccco1)NCc1cccc(CNC(=O)/C=C/c2ccco2)c1 | 96.8
Cc1ccc(-c2ccccc2)n1-c1cccc(C(=O)O)c1 | -
Cc1ccccc1NS(=O)(=O)c1cc2c(c([N+](=O)[O-])c1)-c1c(cc(S(=O)(=O)Nc3ccccc3C)cc1[N+](=O)[O-])C2=NO | -
O=C(CN1CCN(c2c3c(cc4c2CCC4)CCC3)CC1)c1ccccc1 | -
O=S(=O)(Nc1cc(Sc2nnnn2-c2ccccc2)c(O)c2ccccc12)c1ccccc1 | -
O=C1NN(c2cccc(F)c2)C(=O)/C1=C\c1ccc(-c2ccc(C(=O)O)cc2)o1 | -
Cc1ccc2nc(/C(C#N)=C/c3coc4ccccc4c3=O)[nH]c2c1 | 26
CCN1C(=O)/C(=C/c2cc(C(C)(C)C)c(O)c(C(C)(C)C)c2)N(C)C1=S | -
O[C@H]1CN(Cc2coc(-c3ccccc3)n2)C[C@@H]1N1CCN(c2ccccn2)CC1 | -
COc1cc(CNC(C)(C)C)ccc1OCC(O)CN1CCCC1 (stereo not given) | 99.2
O=C(CCc1ccccc1)N/N=C/c1cccc(Cl)c1Cl | -
COc1ccc(CNC(=O)c2nn3c(C(F)(F)F)cc(-c4ccc(Br)cc4)nc3c2Br)cc1 | -
Cn1cccc(-c2ccccc2)c1=O | -
Clc1ccc(-c2cnc3ccccc3n2)cc1 | -
CCN1C(=O)S/C(=C/c2ccc(-c3cccc(C(=O)O)c3C)o2)C1=O | -
CC1SCCN1S(=O)(=O)c1ccc(Br)cc1 (stereo not given) | -
Cc1nccn1-c1ccc(NC(=O)C2CCCN2C2Cc3ccccc3C2)cc1 (stereo not given) | -
Cc1cc(C)c2c(N)c(C(=O)N3N=C(c4cccs4)CC3c3ccco3)sc2n1 (stereo not given) | -
Cc1ccsc1/C=C1/C(=O)NC(=S)N(c2cccc(Cl)c2Cl)C1=O | 54
CC(C)CCNC(=O)/C=C/c1ccc(Cl)c(Cl)c1 | -
OCCN1CCN(Cc2ccc3c(c2)CN(CC2CC=CCC2)CCO3)CC1 (stereo not given) | -
CN1C(=O)/C(=C/c2ccc(N3CCCC3)cc2)C(=O)NC1=S | -
CCOc1cc(C2C3=C(CC(c4cccs4)CC3=O)N=C(C)C2C(=O)OCC2CCCO2)cc([N+](=O)[O-])c1O (stereo not given) | -

Assay outcomes from PubChem.
